Measured values: article PMC7826789 (International Journal of Molecular Sciences, 2021)

How the values were obtained:
Conditions in all cases: Compound Concentration (nM):1000
EGFR(G719S) = tested on: EGFR(G719S)
[1] = tested on: EGFR(L747-E749del, A750P)
[2] = tested on: EGFR(L747-S752del, P753S)
EGFR(L747-T751del,Sins) = tested on: EGFR(L747-T751del,Sins)
EGFR(L858R) = tested on: EGFR(L858R)
EGFR(L858R,T790M) = tested on: EGFR(L858R,T790M)
EGFR(L861Q) = tested on: EGFR(L861Q)
EGFR(S752-I759del) = tested on: EGFR(S752-I759del)
EGFR(T790M) = tested on: EGFR(T790M)
EGFR = tested on: EGFR
EIF2AK1 = tested on: EIF2AK1
EPHA1 = tested on: EPHA1
EPHA2 = tested on: EPHA2
EPHA3 = tested on: EPHA3
EPHA4 = tested on: EPHA4
EPHA5 = tested on: EPHA5
EPHA6 = tested on: EPHA6
EPHA7 = tested on: EPHA7
EPHA8 = tested on: EPHA8
EPHB1 = tested on: EPHB1
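Further: KINOMEscan scanMAX binding as percent activity remaining versus control; lower means stronger binding.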

Row | SMILES | Percent Control (EGFR(G719S)) [%] | Percent Control [1] [%] | Percent Control [2] [%] | Percent Control (EGFR(L747-T751del,Sins)) [%] | Percent Control (EGFR(L858R)) [%] | Percent Control (EGFR(L858R,T790M)) [%] | Percent Control (EGFR(L861Q)) [%] | Percent Control (EGFR(S752-I759del)) [%] | Percent Control (EGFR(T790M)) [%] | Percent Control (EGFR) [%] | Percent Control (EIF2AK1) [%] | Percent Control (EPHA1) [%] | Percent Control (EPHA2) [%] | Percent Control (EPHA3) [%] | Percent Control (EPHA4) [%] | Percent Control (EPHA5) [%] | Percent Control (EPHA6) [%] | Percent Control (EPHA7) [%] | Percent Control (EPHA8) [%] | Percent Control (EPHB1) [%]
1 | O=C(Nc1n[nH]c2nc(-c3ccc(O)cc3)c(Br)cc12)C1CC1 [SB-725317] | 100 | 76 | 99 | 100 | 96 | 100 | 100 | 82 | 96 | 100 | 14 | 82 | 100 | 85 | 86 | 100 | 100 | 100 | 100 | 100
2 | COc1ccc(COc2ccc(Cc3cnc(N)nc3N)cc2OC)cc1 [GW632580X] | 61 | 100 | 75 | 99 | 86 | 98 | 61 | 85 | 69 | 92 | 100 | 97 | 100 | 100 | 99 | 93 | 98 | 100 | 90 | 90
3 | C/C(Nc1ccc(S(N)(=O)=O)cc1)=C1/C(=O)Nc2ccccc21 [GW335962X] | 63 | 93 | 82 | 100 | 100 | 95 | 68 | 100 | 74 | 100 | 100 | 100 | 98 | 100 | 92 | 100 | 85 | 100 | 100 | 100
4 | NS(=O)(=O)c1ccc(N/N=C2\C(=O)Nc3ccc(C(=O)NCCc4c[nH]cn4)cc32)cc1 [GW300660X] | 73 | 100 | 100 | 100 | 100 | 99 | 85 | 97 | 95 | 99 | 100 | 100 | 100 | 100 | 89 | 100 | 100 | 100 | 100 | 100
5 | CN1CCN(C(=O)c2ccc(NC(=O)Nc3ccc(N(C)c4ccnc(Nc5ccc(CS(C)(=O)=O)cc5)n4)cc3)cc2)CC1.Cl [GW830263A] | 100 | 99 | 78 | 100 | 92 | 55 | 92 | 100 | 54 | 100 | 100 | 56 | 85 | 79 | 85 | 99 | 76 | 92 | 89 | 87
6 | Cl.O=C(O[C@H]1CN[C@H](C#Cc2cc3ncnc(Nc4ccc5c(cnn5Cc5ccccc5)c4)c3s2)C1)N1CCOCC1 [GSK200398A] | 2 | 66 | 20 | 24 | 9.2 | 87 | 0.3 | 3.1 | 44 | 25 | 100 | 87 | 96 | 94 | 96 | 100 | 95 | 100 | 100 | 100
7 | O=C1Nc2ccc(C(=O)c3ccco3)cc2C1=Cc1cc(Cl)c(O)c(Cl)c1 [GW406108X] | 58 | 100 | 94 | 91 | 100 | 92 | 57 | 81 | 77 | 100 | 100 | 100 | 75 | 100 | 89 | 100 | 100 | 100 | 100 | 100
8 | CN(C)CCNC(=O)Nc1ccc(N(C)c2ccnc(Nc3ccc(CS(C)(=O)=O)cc3)n2)cc1.Cl [GW830900A] | 97 | 73 | 79 | 100 | 83 | 60 | 100 | 100 | 64 | 95 | 88 | 76 | 89 | 85 | 100 | 90 | 100 | 81 | 78 | 78
9 | NS(=O)(=O)c1ccc(N/N=C2\C(=O)Nc3ccc(C(=O)NCc4ccncc4)cc32)cc1 [GW300657X] | 97 | 100 | 90 | 81 | 94 | 100 | 91 | 98 | 100 | 93 | 100 | 100 | 89 | 100 | 88 | 94 | 100 | 100 | 99 | 100
10 | COc1cccc(-c2c[nH]c3c(N/N=C/c4ccncc4)ncnc23)c1 [GW814408X] | 32 | 18 | 16 | 35 | 23 | 30 | 41 | 41 | 53 | 30 | 100 | 100 | 96 | 93 | 100 | 100 | 100 | 91 | 79 | 81
11 | C[C@@H](Oc1cc(-n2cnc3ccc(OC4CCN(C)CC4)cc32)sc1C(N)=O)c1ccccc1Cl [GSK579289A] | 59 | 58 | 100 | 100 | 79 | 85 | 64 | 66 | 62 | 75 | 62 | 69 | 100 | 81 | 97 | 100 | 96 | 89 | 81 | 82
12 | CC(C)COC(=O)c1ccc2c(c1)/C(=C/Nc1ccc(S(N)(=O)=O)cc1)C(=O)N2 [GW416981X] | 32 | 62 | 48 | 60 | 15 | 100 | 8.8 | 100 | 95 | 13 | 100 | 100 | 100 | 100 | 94 | 100 | 100 | 100 | 100 | 100
13 | NS(=O)(=O)c1ccc(N/N=C2\C(=O)Nc3ccc(-c4cnco4)cc32)cc1 [GW276655] | 76 | 100 | 100 | 89 | 72 | 66 | 79 | 70 | 66 | 87 | 58 | 79 | 100 | 85 | 88 | 89 | 87 | 100 | 94 | 96
14 | COc1ccccc1-c1cc(/C=C2\C(=O)Nc3ncc(Br)cc32)cc(Br)c1O [GW442130X] | 100 | 100 | 88 | 100 | 100 | 85 | 100 | 100 | 72 | 100 | 100 | 100 | 100 | 98 | 100 | 100 | 100 | 100 | 100 | 100
15 | COC(=O)Nc1nc2ccc(Oc3ccc(NC(=O)Nc4cc(C(F)(F)F)ccc4F)cc3)cc2s1.Cl [GW693917A] | 83 | 86 | 95 | 100 | 78 | 95 | 100 | 100 | 68 | 90 | 100 | 19 | 14 | 9.9 | 12 | 52 | 11 | 16 | 0.5 | 31
16 | NS(=O)(=O)c1ccc(Nc2ncc(-c3ccccc3)o2)cc1 [GW572399X] | 100 | 68 | 100 | 100 | 88 | 96 | 100 | 100 | 92 | 88 | 100 | 100 | 100 | 100 | 97 | 100 | 100 | 84 | 81 | 91
17 | COc1cccc(-n2ncc3c(N/N=C/c4ccncc4)ncnc32)c1 [GW784752X] | 59 | 96 | 81 | 100 | 75 | 96 | 77 | 87 | 100 | 75 | 100 | 87 | 100 | 100 | 98 | 100 | 100 | 100 | 100 | 100
18 | CCn1c(-c2nonc2N)nc2c(C#CC(C)(C)O)nc(OCCNC)cc21.Cl [GSK949675] | 100 | 92 | 100 | 100 | 100 | 100 | 100 | 100 | 85 | 96 | 100 | 100 | 100 | 100 | 100 | 98 | 100 | 100 | 100 | 100
19 | COc1ccc2[nH]c3c4[nH]c5ccc(OC)cc5c4c4c(c3c2c1)C(=O)NC4=O [GW296115X] | 57 | 24 | 49 | 44 | 50 | 35 | 71 | 68 | 45 | 51 | 86 | 93 | 85 | 86 | 86 | 85 | 88 | 86 | 87 | 77
20 | CCS(=O)(=O)c1ccc(OC)c(Nc2ncc(-c3cccc(OC)c3)o2)c1 [GW580509X] | 98 | 65 | 85 | 100 | 80 | 100 | 81 | 95 | 89 | 83 | 100 | 100 | 100 | 94 | 92 | 100 | 100 | 100 | 100 | 100
21 | CN(C)c1cc2c(Nc3ccc4c(cnn4Cc4ccccc4)c3)ncnc2cn1 [GW282974X] |  |  |  |  |  |  |  |  |  |  | 100 | 89 | 100 | 98 | 95 | 33 | 87 | 95 | 90 | 90
22 | COc1cc(/C=N/Nc2ncnc3[nH]ncc23)ccc1O [GW578748X] | 62 | 78 | 100 | 78 | 90 | 72 | 64 | 86 | 48 | 75 | 100 | 92 | 96 | 58 | 74 | 90 | 100 | 100 | 100 | 100
23 | Cl.O=S1CCN(Cc2ccc(-c3ccc4ncnc(Nc5ccc(OCc6ccccc6)c(F)c5)c4c3)o2)CC1 [GW576924A] | 2.2 | 1.3 | 5.9 | 42 | 0.3 | 100 | 0 | 1.4 | 46 | 0.5 | 100 | 100 | 100 | 100 | 95 | 100 | 100 | 100 | 95 | 100
